The source of these data is PubChem BioAssay AID1981 (Southern Research Specialized Biocontainment Screening …, 2009).

In all, about 2,200 compounds went through this assay and about 480 (22%) were called active. The rule behind the calls is not given here. The list is a sample of the results. Results with a measured potency or affinity are listed apart.

The test is described as follows: S. Typhimurium GFP fluorescence dose response in modified counterscreen for PhoP regulon inhibitor project (AID 1981). The following applies: 4 h; series mostly up to 150 µM.
As for `Cc1cc(C)c(C#N)c(SCc2cn3ccccc3n2)n1`, the call was inactive.
With `CCS(=O)(=O)Nc1cc(C(=O)OC)ccc1C(=O)OC` the entry was “inactive”; with `Cc1ccc(-n2nnnc2SCC(=O)Nc2ncc(Cc3ccccc3Cl)s2)cc1`, “inactive”.
Turning to `CCOc1cc(CNn2cnnc2)ccc1OCC(=O)NC1CCCCC1`, the compound was classed as inactive.
Then `CCN(CCO)Cc1csc2ccccc12`, with “inactive”; and `CCOc1ccccc1OCC(=O)Nc1ccc(S(=O)(=O)Nc2nc(C)cc(C)n2)cc1`, with “inactive”.
Regarding `CCOCCCNC(=S)Nc1cc(C)cc(C)c1`, the outcome was inactive.
Then `COc1cccc(-c2nc(-c3ccc(Br)o3)no2)c1`, with “inactive”; and `CCN(CC)c1ccc(/C=C(\C#N)C(=O)NCc2ccco2)cc1`, with “inactive”; and `Cc1ccc(NC(=S)NCCc2ccccc2)c(C)c1`, with “inactive”.
Then `CCc1cccc(NC(=O)CCCSc2nc3ccccc3[nH]2)c1`, with “inactive”; and `Cc1cc(C)cc(-n2c(C)cc(C=C(C#N)C#N)c2C)c1`, with “inactive”.
Turning to `CCCc1cnc(NCCNCC(O)COc2ccc(Cl)c(Cl)c2)nc1` (configuration not stated), the call was inactive.
Regarding `CCC(=O)c1ccc(OCC(O)CNCc2ccc(F)cc2)cc1` (configuration not stated), the compound was called inactive.
For the compound `CC(=O)Nc1ccc(NS(=O)(=O)c2ccc3c(c2)n(C)c(=O)n3C)cc1`, the compound was classed as inactive.
As to `Cc1ccc(NC(NC(=O)c2ccccn2)C(Cl)(Cl)Cl)cc1` (configuration not stated), the outcome was inactive.
For `O=C(NCc1ccco1)c1cccc(Nc2nc3ccc(Br)cc3[nH]2)c1`, the call was inactive.
With `O=C(NC(=S)N1CCN(c2c(Cl)cccc2[N+](=O)[O-])CC1)c1cccs1`, the call was inactive.
Then `COc1ccc(/C=N/NC(=O)c2ccc3c(c2)OCCO3)cc1[N+](=O)[O-]`, with “inactive”.
Then `Cc1ccc(C(=O)N/N=C/c2ccc([N+](=O)[O-])s2)cc1`, with “inactive”; and `O=C(Nc1cnn(Cc2ccc(F)cc2)c1)c1cnccn1`, with “inactive”.
With `Cc1ccccc1-n1nnnc1Sc1nnnn1-c1ccccc1` the entry was “inactive”; with `O=C1c2ccccc2C(=O)N1CCc1csc(-c2cccc(Cl)c2)n1`, “inactive”.
`O=C(COC(=O)/C=C/c1ccco1)Nc1cccc([N+](=O)[O-])c1`: the compound was classed as inactive.
With `CCOc1ccc2c(c1)nc(SCC(=O)c1ccc(Br)s1)n2C` the entry was “inactive”.
As to `CC(=O)Nc1c(O)nc(SCC(=O)N2CCN(c3ccc(F)cc3)CC2)[nH]c1=O`, the compound was called inactive.
For the compound `Cc1c(Cl)cccc1NC(=O)CSCC(N)=O`, the compound was classed as inactive.
Consider `CSCC[C@H](NC(=O)Nc1ccc(C)cc1)C(=O)O`, for which the call was inactive.
Then `N#Cc1c(N)nc(SCC(=O)NC2CCCCC2)c(C#N)c1-c1ccc(Cl)cc1`, with “inactive”; and `N=c1c2c(n(Cc3ccc(Br)cc3)c3c1CCC3)CCCC2`, with “inactive”.
With `CCCCn1c(=N)n(CC(=O)C(C)(C)C)c2ccccc21`, the outcome was inactive.
For `CCCCCCCCn1c2c(c(=N)c3c1CCC3)CCCC2`, the result was inactive.
Then `CCCCn1c(NCCO)nc2ccccc21`, with “inactive”.
Then `CCCCC1CCC(C(=O)Nc2ccccc2)CC1` (configuration not stated), with “inactive”.
Then `COC(=O)C(C)N1C(=O)S/C(=C\c2cc(C)n(-c3ccccn3)c2C)C1=O` (configuration not stated), with “inactive”; and `Cc1ccc2nc(-c3ccc(Br)o3)oc(=O)c2c1`, with “inactive”; and `O=C1N=c2ccccc2=C1c1[nH]c(=S)[nH]c1O`, with “inactive”.
On to `O=C1c2ccccc2-c2onc3ccc(NCc4ccco4)c1c23`, for which the outcome was inactive.
With `CCn1c(=N)n(CC(O)c2ccccc2)c2ccccc21` (configuration not stated) the entry was “inactive”.
With `Cc1ccc(/C=C/c2ccc(=O)n(Cc3ccccc3Cl)n2)cc1` the entry was “inactive”.
Regarding `[O-]/[N+](=C\c1ccncc1)c1ccccc1`, the result was inactive.
For `CCCn1c(NCCO)nc2ccccc21`, the call was inactive.
Then `c1csc(C2Nc3cccc4cccc(c34)N2)c1`, with “inactive”.
Take `Brc1ccc(NC2=Nc3ccccc3CC2)cc1`: the compound was called inactive.
Consider `O=C(Nc1cnn(Cc2ccc(Cl)cc2Cl)c1)c1noc2c1CCCC2`, for which the outcome was inactive.
Take `Cc1cccc(-n2c(SCC(N)=O)nc3c(c2=O)C2(CCCC2)Cc2ccccc2-3)c1`: the outcome was inactive.
With `COC(=O)c1sccc1NC(=O)c1csc2c1CCCC2` the entry was “inactive”.
Take `COc1ccc(NC(=O)CN2CCCCC2)c([N+](=O)[O-])c1`: the outcome was inactive.
In the case of `Oc1ccccc1CN1CCCN(Cc2ccccc2O)C1`, the compound was called inactive.
With `CC(C)Cc1oc(C(=O)O)cc1CN1CCOCC1` the entry was “inactive”; with `Cc1ccc(Oc2ccc3c(c2)C(=O)N(c2ccc(S(=O)(=O)Nc4nccs4)cc2)C3=O)cc1`, “inactive”.
Then `COc1cc(OC)cc(C(=O)N[C@H](C(=O)OCC(=O)Nc2ccc(C(N)=O)cc2)C(C)C)c1`, with “inactive”; and `COc1ccccc1-n1c(SCc2cc(=O)oc3cc(O)ccc23)nc2ccccc2c1=O`, with “inactive”; and `COc1cccc(C2C3=C(Nc4[nH]n(-c5ccccc5)c(=O)c42)c2ccccc2C3=O)c1` (configuration not stated), with “inactive”.
Then `CC(C)Oc1cccc(C(=O)NC(=S)Nc2ccccc2)c1`, with “inactive”.
Consider `CC(CO)(CO)NCc1ccc(-c2ccccc2)cc1`, for which the call was inactive.
In the case of `Cc1cc(C(=O)NCc2ccco2)no1`, the compound was classed as inactive.
On to `Cc1cc(SCC(N)=O)nc(SCC(=O)c2ccccc2)n1`, for which the call was inactive.
Take `COc1ccccc1NS(=O)(=O)c1cccc(C(=O)N/N=C/c2c(C)nn(-c3ccccc3)c2N2CCCC2)c1`: the outcome was inactive.
Then `CCC(C)n1c(O)c(C(c2ccccn2)c2c(O)n(C(C)CC)c(=S)[nH]c2=O)c(=O)[nH]c1=S` (configuration not stated), with “inactive”; and `Cn1c(=O)c(=O)n(C)c2cc(S(=O)(=O)Nc3ccc4c(c3)OCCO4)ccc21`, with “inactive”.
With `Cc1ccc(N(CC(=O)Nc2cccc(C)c2)S(=O)(=O)c2cccc3nonc23)cc1` the entry was “inactive”; with `Nc1cc(N2CCCCC2)c(Cl)cc1[N+](=O)[O-]`, “inactive”.
Then `CCOc1ccc(-c2noc(CCCC(N)=O)n2)cc1OC`, with “inactive”.
As to `CCOc1ccc(/C=C/C(=O)Nc2ccc(OC)cc2[N+](=O)[O-])cc1`, the compound was classed as inactive.
`Nc1ccc(N(c2ccccc2)c2ccc(N)cc2)cc1`: the call was inactive.
Then `Cc1ccccc1C(=O)N(C)Cc1ccccc1`, with “inactive”.
Take `CCC(CC)c1nnc(NC(=O)Oc2ccccc2)s1`: the result was inactive.
With `CCOCc1nnc(NC(=O)COC)s1` the entry was “inactive”; with `Cc1cc(C=O)c(C)n1-c1ccc(Oc2ccc([N+](=O)[O-])cn2)cc1`, “inactive”.
As for `CCCn1nnc(NC(=O)c2ccc(Br)o2)n1`, the call was inactive.
Then `COc1ccccc1CNc1nc2nc(C)c(C)c(=O)n2[nH]1`, with “inactive”; and `Brc1cccc(CNCc2cccs2)c1`, with “inactive”; and `COc1ccc(CCNC(=S)Nc2cccc3ccccc23)cc1`, with “inactive”.
With `Fc1ccc(CCNCc2cccc(Cl)c2)cc1` the entry was “inactive”; with `COc1cc(CNCc2cccs2)cc(Br)c1OC`, “inactive”; with `c1ccc2c(CCNCc3ccc4c(c3)OCO4)c[nH]c2c1`, “inactive”.
Then `CCN(C(=O)COc1cc(=O)n(CC)c2ccccc12)c1cccc(Cl)c1`, with “inactive”; and `CCN(CC)S(=O)(=O)c1ccc2c(c1)nc(SCC(=O)N1CCOCC1)n2-c1ccccc1OC`, with “inactive”; and `O=c1ccc2ccc(Oc3ccc([N+](=O)[O-])cc3[N+](=O)[O-])cc2o1`, with “inactive”.
With `O=C(CCN1CCc2ccccc2C1)Nc1ccccc1F`, the outcome was inactive.
As for `CCCc1nc2c(o1)CC(CC(C)SCC)CC2=O` (configuration not stated), the compound was classed as inactive.
Then `COc1ccc(S(=O)(=O)Nc2ccc(F)c(F)c2)cc1Cl`, with “inactive”; and `S=C(NCc1cccnc1)Nc1ccc(Cl)c(Cl)c1`, with “inactive”.
Then `CCc1cccc(C)c1NC(=S)NCc1cccn1C`, with “inactive”; and `COC(=O)C1=C(CSc2nc3ccccc3o2)NC(=O)NC1c1cc(C)ccc1C` (configuration not stated), with “inactive”.
Take `CCn1c(SCc2nc3scc(-c4ccccc4)c3c(=O)[nH]2)nnc1-c1cccs1`: the result was inactive.
With `COc1ccc2c(c1)OC1=C(C(=O)CCC1)C2C1=C(O)CCCC1=O` (configuration not stated) the entry was “inactive”.
`CC(=O)Nc1cccc(-c2csc(Nc3ccccn3)n2)c1`: the compound was called inactive.
As to `O=C(NNc1nc(-c2ccccc2)cs1)c1ccccc1`, the result was inactive.
For `c1ccc(CN2CCN(c3nc(-c4ccccc4)nc(-n4ccnc4)n3)CC2)cc1`, the compound was called inactive.
With `C#CCOc1ccc(/C=N/O)cc1Cl`, the result was inactive.
With `Cc1ccc(-c2csc(=S)n2CC(=O)OCC(=O)NCc2ccco2)cc1` the entry was “inactive”; with `N#Cc1ccc(C(c2nnnn2CCc2ccccc2)N2CCCCCC2)cc1` (configuration not stated), “inactive”.
With `Cc1ccc(S(=O)(=O)NNC(=O)c2ccc(O)cc2)cc1` the entry was “inactive”; with `CC1(C)SC(=S)N(NC(=O)Nc2ccccc2)C1N(O)C(=O)Nc1ccccc1` (configuration not stated), “inactive”; with `O=C(CCN1CCCCC1)NCC1OCCc2ccccc21` (configuration not stated), “inactive”.
Then `S=C(Nc1cccc(Cl)c1)Nc1cccc2cnccc12`, with “inactive”; and `CCc1nc2cc(Cl)c(Cl)cc2[nH]1`, with “inactive”.
For `Cc1cccc(N2CCN(CC(=O)Nc3nccs3)CC2)c1C`, the compound was called inactive.
Then `CCCOC(=O)Oc1ccc2c(=O)c(Oc3cc(C)cc(C)c3)coc2c1`, with “inactive”; and `COC(=O)c1ccccc1Oc1cnc2ccccc2n1`, with “inactive”; and `CCOC(=O)c1c(/N=C/c2ccc(O)cc2O)sc2c1CCC2`, with “inactive”.
`Cc1cccc(Nc2ncccc2C(=O)NCc2cccs2)c1C`: the compound was classed as inactive.
In the case of `Cc1ccccc1NC(=O)c1sc2nc3c(c(-c4ccco4)c2c1N)CCC3`, the call was inactive.
Then `O=C(Nc1nc2cc3c(cc2s1)OCO3)C1=COCCO1`, with “inactive”; and `N#Cc1c(NC(=O)c2cnccn2)sc2c1CCCC2`, with “inactive”.
Then `COc1ccc(/C=C/C(=O)NC(=S)NNC(=O)c2cnccn2)cc1`, with “inactive”.
Then `COc1ccc(N2CCN(C(=O)CN(c3cccc(Br)c3)S(C)(=O)=O)CC2)cc1`, with “inactive”.
With `NC(=O)CCc1c[nH]c2ccccc12`, the result was inactive.
Then `O=C(Nc1ccc(S(=O)(=O)N2CCCC2)cc1)c1ccc(CN2CCc3ccccc3C2)cc1`, with “inactive”; and `O=C(CCCOc1ccccc1)N1CCCc2ccccc21`, with “inactive”.
Then `CCc1nc(SCC(=O)N2CCCc3ccccc32)c2oc3ccccc3c2n1`, with “inactive”.
Then `O=C(CN1CCN(Cc2ccccc2)CC1)c1c[nH]c2ccccc12`, with “inactive”; and `Cc1ccc2c(c1)[nH]c1c(N3CCN(Cc4ccccc4)CC3)ncnc12`, with “inactive”.
For `CC1CC(C)CN(CCCNC(=O)C2CCC(=O)N2C2CCCC2)C1` (configuration not stated), the outcome was inactive.
On to `CCc1ccc(NC(=O)c2noc3c2CCc2ccccc2-3)cc1`, for which the compound was classed as inactive.
